Results published in PubChem BioAssay AID1063 (University of Pittsburgh Molecular Library Screening Center, 2008).
Screen size: about 200,000 compounds; about 18,000 (9%) were called active. Many of the other results were omitted from the sample, so actives are more common in it than they were. A number with no mark means an inactive call. Rule as the data show it: active = inhibition above about 50%; inactive = the rest.

Test: Leishmania major promastigote growth inhibition, primary screen (AID 1063);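 also: promastigotes grown with compound for 44 hours at 28 °C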
Details: Leishmania major promastigotes, resazurin fluorescence viability; at 10 µM; active compounds read high

Compound | inhibition
CC1CCCN(S(=O)(=O)c2ccc(N(C(=O)c3cnccn3)C(C(=O)NC3CCCCC3)c3cccs3)cc2)C1 (stereo unspecified) | 69.2% (active)
c1ccc(-c2cc(-c3nnc4sc(-c5ccccn5)nn34)[nH]n2)cc1 | 84.6% (active)
N#Cc1c(C(F)(F)F)cc(-c2ccc(Cl)cc2)nc1SCC(=O)O | -6.26%
Cn1cnnc1Sc1ccc(S(C)(=O)=O)cc1[N+](=O)[O-] | -6.44%
CNC(=O)C(=O)N/N=C/c1ccccn1 | -7.18%
CC1=CC=CN2C1=NC(=O)CC2(C)C(=O)N(CC(=O)NC1CCCC1)c1ccccc1C (stereo unspecified) | 2.29%
COCCn1c(C)cc(C(=O)COC(=O)/C=C/c2cccc(OC)c2)c1C | 0.63%
CC(C)C(c1nnnn1C(C)(C)C)N1CCN(Cc2cccnc2)CC1 (stereo unspecified) | -1.86%
COCc1c(N)c(C)nc(Cl)c1C#N | 3.91%
COc1ccc([N+](=O)[O-])cc1N(CC(O)Cn1nnc2ccccc21)S(=O)(=O)c1ccc(C)cc1 (stereo unspecified) | 99% (active)
Cc1cccc(N(CC(=O)N=Nc2c(O)[nH]c3ccccc23)S(C)(=O)=O)c1C | 95.3% (active)
O=C(NCC(O)c1ccc([N+](=O)[O-])cc1)C1CCCCC1 (stereo unspecified) | -8.78%
CN(C)S(=O)(=O)c1ccc2oc(SCC(=O)Nc3ccccc3F)nc2c1 | 2.57%
O=C1Nc2ccccc2C12Nc1ccccc1S2 (stereo unspecified) | -4.59%
CCOC(=O)C1=C(N)N(c2ccc(C)cc2)C2=C(C(=O)CCC2)C1c1cccs1 (stereo unspecified) | 92.3% (active)
CCN1C(=O)/C(=C2\SC(N3CCCCC3)=NC2=O)c2ccccc21 | 74.1% (active)
O=[N+]([O-])c1cccc(C2=NCCS2)c1 | -6.13%
Cc1ccc(CNC(=O)CCNS(=O)(=O)c2ccc(Br)s2)cc1 | -6.86%
Cc1c(CCOC(=O)c2cc([N+](=O)[O-])ccc2Cl)sc[n+]1CCCCS(=O)(=O)[O-] | -8.59%
CCOC(=O)C1CCN(CCC(=O)Nc2cccc(C)c2)CC1 | 92.7% (active)
CCc1cc2c(=O)c(-c3nc4ccccc4n3C)c(CCCC(=O)O)oc2cc1OC(=O)C(C)(C)C | -1.6%
O=C1NC2(CCCCCC2)C(=O)N1CCS(=O)(=O)Oc1ccccc1 | -10.5%
CC(C)(O)C(=O)NN(C(=O)c1ccccc1)c1cccc(Br)c1 | 3.6%
CCOC(=O)c1cc2c(n(-c3ccc(C)cc3)c1=O)CCCC2=O | 15.4%

Compound | inhibition
COn1c(-c2ccc(Cl)cc2Cl)nc2ncccc21 | -6.75%
Cc1cc(/C=N/NC(=O)c2cccnc2)c(C)n1CC(C)C | -1.49%
CC1CN(CCOc2ccccc2[N+](=O)[O-])CC(C)O1 (stereo unspecified) | 8.57%
CCOP(=O)(OCC)C(Nc1ccc([N+](=O)[O-])cc1)c1ccc(Cl)cc1 (stereo unspecified) | 36.9%
CC1=NN(Cc2ccccc2)C(=O)/C1=C/c1ccc(N(C)C)cc1 | -0.65%
COc1ccc(-c2csc(NC(=O)COC(=O)c3ccc(Br)o3)n2)cc1 | 95.2% (active)
O=C(Nc1ccccc1C(=O)N1CCOCC1)c1ccc(Cl)cc1 | 1.24%
CN(C)/N=C/c1cn(-c2ccccc2)nc1-c1cccnc1 | 13.5%
c1ccc(-c2cc(N3CCCCC3)c3ccccc3n2)cc1 | 43.1%
COc1cc(C(=O)N2CCN(C/C=C/c3ccccc3)CC2)cc(OC)c1C | 54.7% (active)
CCCS(=O)(=O)N1CCC(CCOc2ccccc2)(C(=O)OCC)CC1 | -1.49%
Cc1cccc(-c2nc3ccccc3c(=O)n2NC(=O)Cc2ccc(Cl)cc2)c1 | 53% (active)
Cc1ccc(CCCOC(=O)C[N+]2(C)CCCCC2)cc1 | -3.49%
COc1ccccc1NC(=O)CCCc1c[nH]c2ccccc12 | -1.94%
Cc1ccc2nc(-c3cccnc3)c(NC3CCCC3)n2c1 | 63.7% (active)
CC1CN(C(=O)c2ccc3c(c2)OCO3)OC(c2ccccc2)O1 (stereo unspecified) | 71.5% (active)
COc1ccc(CCNc2ncnc3nc[nH]c23)cc1OC | 5.03%
Cc1ccc(-c2csc(NC(=O)c3cccs3)n2)cc1 | 3.66%
COc1ccc(-c2cc(C(F)(F)F)nc(S(C)(=O)=O)n2)cc1OC | 71.7% (active)
O=C(/C=C/c1ccc(Cl)cc1)Nc1ccc(S(=O)(=O)Nc2ncccn2)cc1 | 63.3% (active)
Cc1cc(C(=O)N/N=C/c2ccccc2[N+](=O)[O-])c(C)o1 | -4.59%
COc1ccccc1OCCC(=O)OCC(=O)NC(=O)NC(C)(C)C | -5.7%
O=C(NC1(C(F)(F)F)NC(=O)N(C2CCCCC2)C1=O)c1ccco1 (stereo unspecified) | -0.8%
Cc1ccccc1NC(=O)c1ccc(COc2ccc3c(C)cc(=O)oc3c2)cc1 | -4.07%

Compound | inhibition
COC(=O)CC1=NN(c2ccccc2)C(=O)C1 | -3.08%
O=C(c1cccnc1)N(c1cc2sc(=O)oc2c2ccccc12)S(=O)(=O)c1ccccc1 | 99.2% (active)
Cc1cccc(C)c1NC(=O)CSc1nnc(-c2ccccc2)n1Cc1ccc2c(c1)OCO2 | 53.4% (active)
Cc1cc(=O)n2[nH]c(-c3sccc3-n3c(C)ccc3C)cc2n1 | -1.8%
COc1ccccc1N1CCN(/N=C\C(Br)=C\c2ccccc2)CC1 | -5.39%
CCOc1ccc(NC(=O)CCC(=O)n2nc(C)cc2C)cc1 | -2.57%
CCN(CC)S(=O)(=O)c1ccc(NC(=O)c2cccnc2Cl)c(NC(=O)c2cccnc2Cl)c1 | -1.01%
COc1ccc(C)cc1NC(=S)Nc1ccccc1SC | 5.88%
C/C(=N\OCC(=O)Nc1ccc(Br)cc1)c1cccs1 | -1.5%
CCOc1ccccc1Nc1ccc(C(=O)O)cc1[N+](=O)[O-] | -1.36%
O=C(Nc1ccc(S(=O)(=O)Nc2ncccn2)cc1)c1cncc(Br)c1 | -5.97%
CCCCOc1ccc(-c2nnc(-c3ccco3)o2)cc1 | -7.38%
CCn1c(=S)[nH]c2sc3c(c2c1=O)CCCCC3 | -4.76%
CC(C)(C)C(=O)CN1C2=NCCN2c2ccccc21 | -5.39%
NC(=O)c1ccc(NC(=O)COC(=O)C(Cc2ccccc2)NC(=O)c2ccccc2)cc1 (stereo unspecified) | 1.11%
Cc1ccc(-c2csc(N(Cc3ccco3)C(=O)c3cccs3)n2)cc1 | 100% (active)
O=C(Nc1ccccc1C(=O)N1CCCCCC1)c1ccccc1Cl | 4.51%
O=C(c1ccc2ccccc2n1)N1CCN(c2ccccc2Cl)CC1 | -3.63%
O=C(CCc1ccccc1)Nc1nn[nH]n1 | -3.55%
COc1cc(NC(=S)NCCSc2ccc(C)cc2)cc(OC)c1 | 7.14%
Cc1ccc(N(C(=O)c2sc(C)nc2C)C(C(=O)NC(C)(C)C)c2ccncc2)cc1 (stereo unspecified) | -0.8%
CNC(=S)N1N=C(c2ccccc2)CC1c1ccc(Br)cc1 (stereo unspecified) | 99.3% (active)
COc1ccc(CCC(=O)OCC(=O)Nc2ccc(C)c(S(=O)(=O)N(C)C)c2)cc1 | -10.7%
O=C(Nc1cccc2ccccc12)N1CCN(Cc2ccc3c(c2)OCO3)CC1 | 24.5%

Compound | inhibition
Cc1cccc2nc(CSc3nc4[nH]ncc4c(=O)n3-c3cccc(Cl)c3)cc(=O)n12 | 56.1% (active)
Cn1cc(Cl)c(C(=O)NNC(=S)Nc2cccc(Cl)c2)n1 | -7.35%
O=C(Nc1ccc(Cl)cc1)C1c2cccc[n+]2CC(=O)N1Cc1ccc2c(c1)OCO2 (stereo unspecified) | -2.66%
O=C(OCC(=O)N1CCOCC1)c1ccc(N2CCOCC2)c([N+](=O)[O-])c1 | 0.36%
CCO[C@H]1OC(C(=O)Nc2ccccc2)=C[C@@H](C2CC2)[C@@H]1CCCO | 1.1%
Cc1cc(C)c(S(=O)(=O)N2CCOCC2)cc1C | 0.43%
Cc1cnc(NC(=O)CSc2nnc(-c3ccccc3)n2Cc2ccccc2)s1 | 12.5%
COc1ccc(NC(=O)CSc2nnc(-c3ccccc3F)n2C2CC2)cc1S(N)(=O)=O | 2.82%
CC(C)c1ccc(/C=C/C(=O)NNC(=O)c2cccnc2)cc1 | -0.93%
COC(=O)C1=C(N)Oc2cc(C)oc(=O)c2C1c1cccnc1 (stereo unspecified) | 42.3%
CC(=O)NC1=NN(C(C)=O)C(C)(c2ccc(C)cc2)S1 (stereo unspecified) | 63.1% (active)
Cc1ccc(Cl)c(NC(=O)CN(C)CC(=O)Nc2ccc(F)c(F)c2F)c1Cl | 0.59%
COc1ccc(C2CC(c3cccs3)=NN2c2ccc(F)cc2)cc1OC (stereo unspecified) | 15.6%
CSc1ccc(CN(C)CC(=O)NCc2ccc(F)cc2)cc1 | -5.11%
Cc1c(Cl)cccc1NC(=O)CSc1ccc(-c2cccnc2)nn1 | 10.9%
O=C(NCCCN1CCOCC1)c1ccc(N2CCCC2)c([N+](=O)[O-])c1 | -1.2%
CCC1=C/C(=C\c2ccc3c(c2)OCO3)C(=O)S1 | 78.2% (active)
O=C(O)c1ccccc1-c1ccccc1C(=O)NCc1cccnc1 | -6.64%
O=C(CN1CCSCC1)N/N=C/c1ccc(Cl)cc1 | 7.06%
COc1ccc(C2CC(c3cccs3)=NN2c2ccccc2)cc1 (stereo unspecified) | -1.67%
Cn1nnnc1SCC(=O)NNC(=O)c1ccc(Br)cc1 | -7.24%
COc1ccc(-c2csc(Nc3ccccn3)n2)cc1 | 15.6%
COc1ccc(-c2nc3cnccn3c2NC(C)(C)CC(C)(C)C)cc1O | 32.8%
COc1ccc(S(=O)(=O)N2CCN(C(=O)c3cc(C)oc3C)CC2)cc1 | 8.89%
